Assay outcomes: PubChem BioAssay, National Center for Advancing Translational Sciences (NCATS)
Shown is part of a subset that was picked to be rich in hits.
Pf Dd2 inh – qHTS Primary assay for Inhibitors of Plasmodium falciparum Dd2 growth in vitro. P. falciparum Dd2 growth, SYBR Green, 72 h. Potency, µM (highest dose often 28.9 µM), without a hit: at the top dose activity, negative = inhibition, most hits filed as inhibitors. hit rate 4.3% among 120,000. AID 1347417, 2020; active = well fitted inhibition curve with a large enough effect;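 note: plate controls were DMSO vehicle for no effect and reference drug for full effect; nearly all actives have a fitted effect of over 65% in size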
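Readout: SYBR Green fluorescence, 485 nm excitation, 535 nm emission, after ~16 h lysis at 37C. Before that, Dd2-infected red cells (2.5% hematocrit) grew 72 h with compound, 29 uM top final concentration.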
The depositor's hits bear a star; i = inactive; [ ] = dose if it differs, or a comment. Potency is the fitted concentration of half-maximal effect.

SMILES	Pf Dd2 inh
COc1ccc(N2CCN(CCCNC(=O)Nc3ccccc3)CC2)cc1	i
Cc1ccc(Cl)cc1N1CCN(C(=O)C2CCN(S(=O)(=O)c3c(C)noc3/C=C/c3ccccc3F)CC2)CC1	-11.5%
Cc1cccc([C@H]2C[C@@H](O)[C@@H](O)[C@@H]2NC(=O)C2CCOCC2)c1	23.8%[44.1 µM]
CC(C)C1c2nccn2CCCN1C(=O)Cn1c(=O)oc2ccccc21 (stereo not drawn)	-19.2%
Cc1nn(-c2ccc(C(F)(F)F)cc2)c(C)c1[C@@H]1C=C[C@@H](NC(=O)C2CCCCC2)C1	i
Cc1nc(-c2ccc(N(C)C)cc2)cc([C@H]2CN3CC[C@H]2C[C@@H]3CNC(=O)NC(C)C)n1	i
CC(=O)c1ccc(NC(=O)N2C[C@@H]3C[C@H](C2)c2ccc(NC(=O)c4cccs4)c(=O)n2C3)cc1	-1.9%
CCn1c(C2CCCN(C(=O)CN3C(=O)NC(=O)C3(C)C)C2)nn(C)c1=O (stereo not drawn)	-1.6%
COc1ccc(-c2nnc(SCC(=O)N3CCC(C)CC3)o2)cc1	-12.7%
O=C(c1ccc(F)cc1)N1CCC(OCCOc2cccnc2)CC1	i
COc1ccc(-c2cc3nc(C)c(CCC(=O)N4CCN(c5ccc(F)cc5)CC4)c(C)n3n2)c(OC)c1	10µM*
Cc1cccc(C(=O)N2CCC3(CC2)OCC(C(=O)N2CCOCC2)N3C(=O)c2ccc(F)cc2)c1 (stereo not drawn)	1.3%
CNC(=O)[C@@H]1C[C@@H](N)CN1C(=O)c1cnc(-c2ccccc2)nc1C	-1.1%
O=C(c1ccoc1)N1CCCC(c2nc(C3CCOCC3)no2)C1 (stereo not drawn)	52.1%
COc1cccc(C(=O)c2cn(CC(=O)NCc3ccccc3Cl)c3nc(C)ccc3c2=O)c1	-5.1%
COCCn1nnnc1C1CC2(CCOCC2)C(=O)N1Cc1ccc(OC(C)C)cc1 (stereo not drawn)	-1.8%
Cc1ccccc1OCC(=O)N1C[C@@H](CN2CCCCC2)[C@@H](CO)C1	i
O=C(c1ccncc1)N1CCC(Cc2noc(-c3ccccc3)n2)C1 (stereo not drawn)	i
CN(Cc1ccc(F)cc1)Cc1ccccc1C(F)(F)F	-25.6%[44.1 µM]
COc1ccccc1CNC(=O)C1CCN(c2nnc(C)c3c(C)n(-c4ccccc4)nc23)CC1	-4.3%
Brc1ccc2nc(-c3ccccc3)c(Nc3ccc4c(c3)OCO4)n2c1	-12.7%
Cc1ccc(-c2nnc(C3CN(C(=O)c4ccc(F)cc4F)CC34CCOCC4)o2)cc1 (stereo not drawn)	i
Cc1nnc(CN(C)c2ccc(-c3nc(CCCc4ccccc4)no3)cn2)o1	i
COCCn1nc2n(c1=O)CCN(C(=O)c1ncccc1C)CC2	i
CCOc1ccccc1NC(=O)N1c2ccccc2Sc2ccccc21	12.6µM*
SMILES	Pf Dd2 inh
C[C@@H]1CN(C(=O)Cc2cn3ccsc3n2)CC[C@@]1(O)C1CCOCC1	-13.5%
CC1=C(C(=O)Nc2ccccc2)C(c2ccccc2Cl)n2ncc(C(=O)Nc3cccc(C)c3)c2N1 (stereo not drawn)	3.16µM*
Cc1ccc(Cn2c(CN3CCC(C(=O)NCC(C)c4ccccc4)CC3)cc3ccccc32)cc1 (stereo not drawn)	i
Cc1ccc(CN2CCc3c(cc(C(=O)O)n3C)C2)cc1	i
COc1ccc(C2CC(=O)c3c([nH]c(C(=O)OC4CCC(C)CC4)c3C)C2)cc1OC (stereo not drawn)	-16.1%
COc1cccc(N2C(=O)NC(=NC3CCCC3)C23CCN([S+](=O)([O-])c2ccccc2)C3)c1 (stereo not drawn)	10.4%
CCOC(=O)c1c(C)oc2nc(C)nc(NCC3CCN(Cc4cccc(Cl)c4)CC3)c12	-18.1%
O=c1c2c(CO)c(-c3ccccc3)nn2ccn1Cc1cccc(F)c1	i
CCn1cc(CN(C)C2CCc3nn(CC4CC4)c(=O)n3CC2)c(C)n1 (stereo not drawn)	2.4%
Cn1ccc(C(=O)NCc2nnc3n2C(C(=O)NCc2ccc(F)cc2)CC3)n1 (stereo not drawn)	17.5%
CCC1c2nccn2CCCN1C(=O)Cn1c(=O)oc2ccccc21 (stereo not drawn)	12.6µM*
CS(=O)(=O)c1ccc(CN2CCOC[C@H]2c2ncc(-c3ccc(Cl)cc3)[nH]2)cc1	11.2µM*
COCCN1C(=O)CCc2cc(NC(=O)Cc3ccc(OC)cc3Cl)ccc21	-16.2%
COCc1noc([C@@H]2CC(F)(F)CN2C(=O)COc2ccccc2)n1	i
CCOc1ccc(CC(=O)N2CCC3(CC2)N=C(c2ccccc2)NO3)cc1	i
CN(C)c1cccc(C(=O)NC2CCN(c3cn[nH]c(=O)c3)CC2)c1	15.8%
Cc1ncoc1C(=O)N1CCCCCCn2c(nnc2-c2ccc(F)cc2)CC1	i
O=C(c1cccc(Br)c1)N1CCN(c2cc(-c3cccs3)[nH]n2)CC1	i
CS(=O)(=O)N1CCC(C2CCN(C(=O)CC3=CCCCC3)C2)CC1 (stereo not drawn)	-26.7%
C[C@@H]1C(=O)O[C@H]2[C@H]1CC[C@@]1(C)Cc3sc(NS(=O)(=O)c4ccc(F)cc4F)nc3[C@@H](C)[C@H]21	i
CC(C)NC(=O)CC[C@@H]1CNC(=O)[C@@H]2C[C@H](NCc3ccccc3)CN12	-6.9%[44.1 µM]
Cn1c([C@H]2CCN(Cc3ccc(Cl)cc3)C2)nc2ccccc21	i
Cc1nc(CN2CCOC3(CCN([S+](=O)([O-])c4ccccc4C)CC3)C2=O)cs1	i
Cc1cc(N2CCCCC2)nc2ccc(NC(=O)/C=C/c3ccccc3OC(C)C)cc12	2.82µM*
Cc1noc2c(NCCN3CCOCC3)cc(-c3ccc(Cl)cc3)nc12	-12.8%[44.1 µM]
SMILES	Pf Dd2 inh
CC(C)N1C(=O)C2(CCCC2)C1C(=O)N1CCC(N2CCCCC2)CC1 (stereo not drawn)	-23.9%
C[S+](=O)([O-])c1ccc(-c2nc(C(=O)N3CCN(c4ncccn4)CC3)n3ccccc23)cc1	7.08µM*
CCc1ccc(OCCCn2c(-c3ccc(Cl)cc3)nc3ccccc3c2=O)cc1	27.2%
Cc1ccc(O)c(NC(=O)c2ccc(Br)c(S(=O)(=O)N3CCCCC3)c2)c1	6.31µM*
CC1=C[C@@H](CNC(=O)C(C)(C)C)[C@H](C(C)C)C[C@H]1Cc1nnc(-c2ccccc2F)o1	-0.3%[44.1 µM]
COc1cccc(-c2cc(C(=O)Nc3ccc(F)cc3)[nH]n2)c1	2.51µM*
CCC(=O)N1CCc2cc(Br)cc(S(=O)(=O)NCCc3ccccc3)c21	-24.3%
CC1=C(C(=O)Nc2cc(Cl)ccc2C)C(c2ccccc2F)n2ncnc2N1 (stereo not drawn)	10.1%
CO[C@@H]1COCC[C@H]1NC(=O)c1cccnc1N(C)C1CCCCC1	-28.2%
O=C1C(N2CCN(S(=O)(=O)c3ccc(Cl)cc3)CC2)CCN1CCc1ccccc1 (stereo not drawn)	i
CCOc1ccc(NC(=O)N(Cc2c[nH]c3ccccc23)C2CCCCC2)cc1	-29.7%
O=C1Nc2ccccc2CN(C/C=C/c2ccccc2)C12CCNC2 (stereo not drawn)	11.2µM*
CN(C(=O)Cn1ccn2nc3c(c2c1=O)CCCC3)C1CCCCC1	-7.0%
COCC(=O)NC[C@H]1OC[C@@H](NC2CCCCC2)[C@@H]1O	19.5%[44.1 µM]
CCOC(=O)c1c(C)oc2nc(C)nc(NCCc3ccc(Cl)cc3)c12	-17.9%
COC(=O)c1cc(NC(=O)c2cc3sccc3n2Cc2ccc(Cl)cc2)cc(C(=O)OC)c1	11.2µM*
CC(=O)Nc1cccc(C(=O)Nc2cccc(-c3nnc4n3CCCC4)c2)c1	-5.3%
N#CC1=C(N)N(c2ccc(Cl)cc2)C2=C(C(=O)CCC2)C1c1cc(CN2CCOCC2)cs1 (stereo not drawn)	12.6µM*
Cc1cc(C)nc(NS(=O)(=O)c2ccc(NC(=O)COc3ccc(Cl)cc3C)cc2)n1	i
CCN(CC)C(=O)C[C@@H]1c2nc(NC(=O)c3cccs3)sc2C[C@@H]2[C@](C)(CO)[C@H](O)CC[C@]21C	3.98µM*
COCCNc1nc(-c2c(C)noc2C)cc2cc(CO)oc12	-10.0%[44.1 µM]
